The values that follow come from PubChem BioAssay (NCI).

Structures are written as SMILES. Values joined by “and” are separate entries in the source; they are usually repeats but may differ in a detail not shown here. Equal values may be shown once. About 83,000 compounds went through this panel and 20% of them were active in at least one assay; those are over-represented in the sample as a whole.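 96-well plates, one dose, 48 hours. Percent growth reported; active if below 10.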 Active and inactive are the calls of the source.

The subject of the first assay is SR leukemia. Briefly: NCI-60 one-dose screen, 48 h (100 = growth as untreated, 0 = no growth, -100 = all killed). As to conditions: 10 µM. As to the method: Growth inhibition of the SR human tumor cell line is measured as a screen for anti-cancer activity. Cells are grown in 96 well plates and exposed to the test compound for 48 hours. Compounds are tested at a single concentration, which is 10^-5 M for most compounds. The reported endpoint is percent growth (GI% or GIPRCNT), where numbers from 0 - 100% represent growth inhibition, and numbers from -100% - 0 represent cell death. For example, a value of 40 represents 60% growth inhibition. A value of 0 means no net growth occurred over the course of the experiment. A value of -40 indicates 40% of cells at the beginning of the experiment died by the end of the experiment. A value of -100 means all cells are dead at the end of the experiment.
NCI-60 Human Tumor Cell Lines Screen was performed using the standard one-dose NCI protocol, which is described in more detail at https://dtp.cancer.gov/discovery_development/nci-60/default.htm.
Compounds with GIPRCNT values below 10 were considered active. Activity score was based on GIPRCNT using the following formula: […]
Score is 0 for GIPRCNT values of 100 or above, 50 for GIPRCNT values of 0, and 100 for GIPRCNT values of -100.
As for `S=c1nc[nH]c2nc[nH]c12`, the growth is 18.1% (inactive).

The assay is the same for the next values; noted with them: 10 µM unless noted.
Turning to `N#CC(=S)Nc1ccc(Cl)c(Cl)c1`, the growth was 9.44% (active).

`COC1C(OC(N)=O)C(O)C(Oc2ccc3c(O)c(NC(=O)c4ccc(O)c(CC=C(C)C)c4)c(=O)oc3c2C)OC1(C)C` (stereo not given): the growth was 84% (inactive) and 80% (inactive).

As to `COc1cc(C2c3cc4c(cc3C(OC(=O)C[n+]3ccccc3)C3COC(=O)C23)OCO4)cc(OC)c1OC` (stereo not given), the growth is 11.5% (inactive).

`COc1ccc(CCN=Cc2ccc(Cl)cc2)cc1OC`: the growth was 98.5% (inactive).

Take `CC(=O)C[n+]1ccccc1Sc1ccc(Cl)cc1`: the growth is 57.4% (inactive).

For `CCNC1=CC(=O)c2ncccc2C1=O`, the growth was 50.9% (inactive).

For the molecule `Cc1ccc([N+](=O)[O-])cc1Br`, the growth was 83% (inactive).

As to `Cc1c(Cl)c(C)c(Cc2c(C)c(Cl)c(C)c(Cl)c2O)c(O)c1Cl`, the growth was 22.7% (inactive).

For the molecule `CCOC(=O)C(N)Cc1cc(I)c(O)c(I)c1` (stereo not given), the growth was 89.3% (inactive) and 104% (inactive).

Take `CC(C)(C)OC(=O)NCCc1ccc(N)cc1`: the growth is 99.5% (inactive).

For `O=[N+]([O-])c1cccc(N=Cc2ccccc2)c1`, the growth was 88.4% (inactive).

As to `OC1CCCN(Cc2ccccc2)C1` (stereo not given), the growth is 88.6% (inactive).

On to `CCOC(=O)c1ccc(C(=N)N)cc1`, for which the growth is 103% (inactive).

For `CCCC(=O)Oc1ccc2ccccc2c1`, the growth is 110% (inactive).

Regarding `COc1ccc(/C=N/NC(N)=S)cc1`, the growth is 107% (inactive).

On to `O=C1c2ccccc2C(c2ccccc2)C1c1ccccc1` (stereo not given), for which the growth was 86.3% (inactive).

For `COCCNC(C)=O`, the growth is 118% (inactive).

As for `CN(C=O)c1ccccc1`, the growth was 101% (inactive).

As for `Cc1c(Cl)cc(Cl)c(N)c1Cl`, the growth was 117% (inactive).

Regarding `COc1cc(Cl)ccc1C`, the growth is 71.2% (inactive).

As to `CCn1c2ccc(N(C)C)cc2c2cc(N(C)C)ccc21`, the growth was 94% (inactive).

With `N=C(N)N1CCc2ccccc2C1`, the growth was 75.1% (inactive) and 93.9% (inactive).

With `C=CCN1C(=O)c2ccccc2C1=O`, the growth is 99.9% (inactive).

As to `CN1C2C=CC(=O)C1C1C(=O)N(c3ccccc3)C(=O)C12` (stereo not given), the growth was 67.5% (inactive).

With `CC(=O)Oc1ccc(C(c2ccc(OC(C)=O)cc2)c2ccccn2)cc1`, the growth was 95.1% (inactive) and 98% (inactive).

For the molecule `Nc1nc(N)c2cc(S(=O)(=O)c3ccccc3)ccc2n1`, the growth was 22% (inactive) and 47.4% (inactive).

With `O=C(/C=C/C=C/c1ccc2c(c1)OCO2)N1CCCCC1`, the growth was 92.4% (inactive) and 86% (inactive).

Turning to `Nc1nc(=S)c2[nH]cnc2[nH]1`, the growth was 5.87% (active) and 0.643% (active).

Consider `O=C1C=CC(=O)N1Cc1ccco1`, for which the growth is 74.7% (inactive).

As to `Clc1ccc2c(c1)N(C1CCCN(Cc3ccccc3)C1)c1ccccc1S2` (stereo not given), the growth was 16.1% (inactive).

For `CC1CCC(=O)N1c1ccc(N)cc1` (stereo not given), the growth was 93.8% (inactive).

Turning to `O=c1ccn2c(n1)OC1CC2OC1COC(c1ccccc1)(c1ccccc1)c1ccccc1` (stereo not given), the growth was 46.1% [100 µM] (inactive).

In the case of `CC1(CO)CCCC1NCCNC1CCCC1(C)CO` (stereo not given), the growth is 95.9% (inactive).

With `N=C(N=C(N)N)N1CCOCC1`, the growth was 103% (inactive).

As to `O=C1C=CC[C@H](/C=C/c2ccccc2)O1`, the growth is 5.19% (active).

As to `N#Cc1c[nH]n2ccnc12`, the growth is 120% (inactive).

Turning to `C/C(=C\c1ccccc1)C(O)C(=O)c1nc2ccc([N+](=O)[O-])cc2[nH]c1=O` (stereo not given), the growth is 102% (inactive).

As for `COC(=O)c1nc(=S)[nH]c(C(=O)OC)c1C(=O)c1ccccc1`, the growth was 113% (inactive).

Still in this assay, the particulars now being: 50 µM.
Consider `S=c1nc[nH]c2nc[nH]c12`, for which the growth is 26.6% (inactive).
